Among the data in PubChem BioAssay (NCATS) are viability, Potency and outcome values, retold here.

Records with an inconclusive call do not appear. Unmarked numbers belong to inactive results. Activity calls are given as the source filed them. The call rests on the fitted dose curve; in most records, active means well fitted curve in the direction sought with a large enough effect; inconclusive means small, poorly fitted or top-dose-only effect, or another doubt; inactive means no such curve, though single readings can be large; an effect the other way counts as inactive or inconclusive.

Test [1] is described as follows: BET inhibitor-based combinations targeting novel dependencies in MECOM-rearranged (r) AML: SET-2 cell line (AID 2202231). Further: nearly all actives have a fitted effect of over 35% in size.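 On viability: plate controls were DMSO treated cells for no effect and wells without cells for full effect.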 The conditions noted are these: SET-2 AML cells viability, CellTiter-Glo luminescence, 48 h; viability: stronger effect = lower value, concentration not given here. In short, it runs like this: (§1)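 Cells were plated at 500 per well and exposed to an 11-point dose series of each drug for 48 hr. Viability was measured by CellTiter-Glo luminescence, normalized to DMSO and empty-well controls, and summarized as AUC and per-cell-line Z-AUC.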
A general note: Cellular ATP, detected with luciferase, serves as a proxy for viable cell number.

Test [2] is described as follows: BET inhibitor-based combinations targeting novel dependencies in MECOM-rearranged (r) AML: HNT-34 cell line (AID 2202234). Further: nearly all actives have a fitted effect of over 35% in size. In short, it runs like this:
(§2)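 Activity is given as area under the curve and as Z-AUC, mean-centred within each cell line. It comes from 11-point dose curves normalized to DMSO and empty wells. CellTiter-Glo luminescence was read after 48 hr drug exposure of 500 cells/well.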

Test [3] is described as follows: BET inhibitor-based combinations targeting novel dependencies in MECOM-rearranged (r) AML: UCSD-AML1 cell line (AID 2202235). Further: nearly all actives have a fitted effect of over 40% in size. In outline: as §2
A short description of test [4]: BET inhibitor-based combinations targeting novel dependencies in MECOM-rearranged (r) AML: AML-191 cell line (AID 2202236; further: nearly all actives have a fitted effect of over 35% in size). In outline: as §1
The nature of test [5]: BET inhibitor-based combinations targeting novel dependencies in MECOM-rearranged (r) AML: AML-194 cell line (AID 2202237; further: nearly all actives have a fitted effect of over 40% in size). In outline: as §1
A short description of test [6]: BET inhibitor-based combinations targeting novel dependencies in MECOM-rearranged (r) AML: MV-4-11 cell line (AID 2202233). Further: nearly all actives have a fitted effect of over 45% in size. In outline: as §2
Potency means the concentration at half of the fitted maximal effect.

With `C[C@]12CC[C@@H]3c4ccc(O)cc4CC[C@H]3[C@@H]1C[C@@H](O)[C@@H]2O`, in test [1], the viability was 109%. For the same compound, the Potency entry in test [2], in test [3], in test [4] and in test [5] was “inactive” in each case.

On to `C=CC(=O)N[C@H]1CN(c2nc(Nc3cn(C)nc3OC)c3ncn(C)c3n2)C[C@@H]1F`, for which, in test [1], the viability was 87.8%. Further, the Potency entry in test [2] is “inactive”.

For `CC(=O)O/N=C1/C(c2c(O)[nH]c3cc(Br)ccc23)=Nc2ccccc21`, the Potency in test [1] is 14.8 µM (active); in test [2] it was 2.95 µM (active); in test [4] it was 18.6 µM (active). The Potency entry in test [3] was “inactive”.

On to `C=CC(=O)Nc1cc(N2CCN(CC)CC2)ccc1Nc1cc(N(C)C(=O)Nc2c(Cl)c(OC)cc(OC)c2Cl)ncn1`, for which the viability in test [1] is 112%. In addition, the Potency in test [6] is 20.9 µM (active). For the same compound, the Potency result in test [4] and in test [5] was “inactive” throughout.

Take `CN(C)c1ccccc1CN1CCCN(Cc2ccccc2N(C)C)C1c1ccncc1`: the viability in test [1] was 99.7%. In addition, the Potency result in test [2], in test [3], in test [4] and in test [5] was “inactive” in each case.

In the case of `C[C@H](NC(=O)[C@H]1NCC[C@@H]1O)c1ccc(-c2noc(CCC3CCCC3)n2)cc1`, the outcome in test [1] is “inactive; activator; fitted 0.0033 uM”. Also, the Potency result in test [6], in test [3] and in test [5] was “inactive” each time.

For `COc1ccc(CNC(=O)c2cc(-c3cncc(Cl)c3)cnc2-c2ccccn2)nc1OC`, the viability in test [1] is 109%. Moreover, the Potency result in test [2], in test [3], in test [4] and in test [5] was “inactive” in each case.

With `C[C@@H]1CC(=O)Nc2cccc(-c3ccc4c(c3)c(-c3cnn(C)c3)nn4C)c2N1`, the Potency is 6.61 µM (active) in test [1], 5.25 µM (active) in test [6], 2.63 µM (active) in test [3] and 6.61 µM (active) in test [5].

Turning to `Cc1[nH]nc2ncc(C(=O)N3CCC[C@H]3c3ccc(Cl)cc3)cc12`, the viability in test [1] was 105%. Moreover, the Potency entry in test [2], in test [3], in test [4] and in test [5] was “inactive” throughout.

For `O=C1OC(COc2ccccc2[N+](=O)[O-])CC1Cc1ccccc1` (centres undefined), the viability in test [1] is 112%. For the same compound, the Potency entry in test [2], in test [3], in test [4] and in test [5] was “inactive” in each case.

`O=C1NC(=O)/C(=C\c2ccc(-c3ccc(F)cc3)o2)S1`: the Potency in test [1] was 20.9 µM (active). Besides, the Potency result in test [6], in test [4] and in test [5] was “inactive” throughout.

With `O=C(N[C@@H](c1ccccc1)[C@@H]1CCCCN1)c1cccc(C(F)(F)F)c1Cl`, the Potency in test [1] is 1.18 µM (active); in test [2], 18.6 µM (active).

For `CC(/C=C/[C@@H]1C[C@]1(C)c1ccc2c(c1)C(C)(C)CCC2(C)C)=C\C(=O)O`, in test [1], the viability is 110%. Also, the Potency in test [2] was 18.6 µM (active).

For the compound `FC(F)(F)c1ccc(CNc2ccc(Cc3c[nH]c4ncc(Cl)cc34)cn2)cn1`, the viability in test [1] is 110%. Also, the Potency in test [6] was 0.934 µM (active). Also, the Potency entry in test [3] and in test [5] was “inactive” throughout.

Take `O=C(c1ccc(Nc2nc(C3CC3)cn3c(-c4cn[nH]c4)cnc23)c(F)c1)N1CCOCC1`: the viability in test [1] was 57.2%. Also, the Potency in test [6] is 1.18 µM (active); in test [4] it was 20.9 µM (active).

Turning to `Clc1cccc(C(c2ccc3nc[nH]c3c2)n2ccnc2)c1` (centres undefined), the viability in test [1] is 113%. Moreover, the Potency entry in test [2], in test [3], in test [4] and in test [5] was “inactive” throughout.

For `CN(CCOc1ccc(-c2ccc3c(c2)OCO3)cc1C(C)(C)C)CC(=O)O`, in test [1], the viability was 105%. In addition, the Potency entry in test [2], in test [3] and in test [5] was “inactive” each time.

For the compound `CC1=NN(c2ccc(C(=O)O)cc2)C(=O)/C1=C/c1ccc(-c2cc(C)c(C)cc2[N+](=O)[O-])o1`, in test [1], the viability is 112%. In addition, the Potency entry in test [2], in test [3], in test [4] and in test [5] was “inactive” throughout.

`C=CC(=O)N[C@H]1CCOC[C@H]1Nc1ncc2cc(-c3c(Cl)c(OC)cc(OC)c3Cl)ccc2n1`: in test [1], the viability was 104%. Further, in test [6], the Potency was 18.6 µM (active). In addition, the Potency entry in test [3], in test [4] and in test [5] was “inactive” throughout.

`CN1CC(=O)N2[C@H](c3ccc4c(c3)OCO4)c3[nH]c4ccccc4c3C[C@@H]2C1=O`: in test [1], the viability is 116%. Moreover, the Potency entry in test [2], in test [3], in test [4] and in test [5] was “inactive” each time.

Regarding `CCn1c(=O)c2c(nc(/C=C/c3ccc(OC)c(OC)c3)n2C)n(CC)c1=O`, in test [1], the viability was 107%. The Potency result in test [2], in test [3], in test [4] and in test [5] was “inactive” in each case.

In the case of `CCOC(=O)c1ccc(C#Cc2ccc3c(c2)C(C)(C)CCS3)nc1`, in test [1], the viability is 106%. Also, the Potency was 0.662 µM (active) in test [6] and 8.33 µM (active) in test [4]. Besides, in test [5], the Potency result was “inactive”.

`C[C@H](Nc1nc(N[C@H](C)C(F)(F)F)nc(-c2cccc(Cl)n2)n1)C(F)(F)F`: the viability in test [1] was 120%. For the same compound, the Potency entry in test [2], in test [3], in test [4] and in test [5] was “inactive” throughout.

In the case of `Cc1ccc2cc(-c3c(C)ccc(C(=O)c4c(-c5ccccc5)n(C)n(-c5ccccc5)c4=O)c3N)ccc2n1`, the viability in test [1] is 92.3%. Besides, the Potency result in test [6], in test [3], in test [4] and in test [5] was “inactive” in each case.

With `Cc1cc(-c2ccc(CC(=O)Nc3ccc(-c4cccnc4)cc3)cc2)ccn1`, the Potency in test [1] is 16.6 µM (active); in test [6], 13.2 µM (active); in test [4], 9.34 µM (active).

Consider `O=C(Nc1nccs1)C(c1cc(F)ccc1O)N1Cc2ccccc2C1=O` (centres undefined), for which the values for the Potency in test [1] and in test [2] were 18.6 µM (active) and 16.6 µM (active), respectively. Further, the Potency result in test [3], in test [4] and in test [5] was “inactive” in each case.

For orientation: viability means a read-out of living cells in per cent, often relative to untreated cells.
